KAT2A inh – blocks human GCN5L2 histone acetyltransferase; Q92830; GCN5L2 HAT assay, ThioGlo1 CoA-SH fluorescence; Potency, µM (top dose mostly 58.9 µM), actives largely listed as inhibitors; 390,000 tested, 0.21% active; AID 504327
Target sequence (Q92830 whole entry, looked up): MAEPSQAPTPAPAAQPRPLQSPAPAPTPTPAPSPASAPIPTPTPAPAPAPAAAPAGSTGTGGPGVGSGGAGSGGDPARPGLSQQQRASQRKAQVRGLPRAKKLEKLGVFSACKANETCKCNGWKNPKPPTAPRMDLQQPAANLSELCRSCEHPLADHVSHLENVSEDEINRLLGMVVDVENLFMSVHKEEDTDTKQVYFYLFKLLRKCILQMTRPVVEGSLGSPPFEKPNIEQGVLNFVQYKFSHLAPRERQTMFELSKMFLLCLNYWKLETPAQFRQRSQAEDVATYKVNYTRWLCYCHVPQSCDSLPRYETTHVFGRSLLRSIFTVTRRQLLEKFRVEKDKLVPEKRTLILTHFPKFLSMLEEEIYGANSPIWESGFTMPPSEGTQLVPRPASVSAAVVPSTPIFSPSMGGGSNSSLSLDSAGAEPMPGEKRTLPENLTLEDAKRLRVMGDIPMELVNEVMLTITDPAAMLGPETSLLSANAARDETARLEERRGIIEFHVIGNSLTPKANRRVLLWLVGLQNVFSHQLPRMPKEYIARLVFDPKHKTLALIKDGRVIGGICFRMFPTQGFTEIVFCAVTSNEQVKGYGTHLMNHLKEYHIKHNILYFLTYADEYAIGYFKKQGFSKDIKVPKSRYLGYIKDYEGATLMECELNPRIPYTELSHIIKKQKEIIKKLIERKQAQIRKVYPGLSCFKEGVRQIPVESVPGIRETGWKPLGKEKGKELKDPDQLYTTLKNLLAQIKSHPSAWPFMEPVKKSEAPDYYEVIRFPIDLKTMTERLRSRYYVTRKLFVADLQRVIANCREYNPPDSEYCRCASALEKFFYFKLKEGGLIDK
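Fluorescence readout, Ex340nm/Em540nm: ThioGlo1 (50uM final) reacts with free CoA thiol released as 20nM GCN5L2 acetylates H3(1-25) peptide (75uM) using acetyl-CoA (70uM). Compound and enzyme sat 15 min beforehand; 20 min room-temperature reaction.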
PLK1 PBD block – inhibitors of human PLK1 polo-box domain binding; 360,000 tested, 2.8% active; Potency, µM, most hits filed as inhibitors; Plk1 PBD binding of FITC phosphopeptide, fluorescence polarization; also: series mostly up to about 57 µM; nearly all actives have a fitted effect of over 65% in size
VDR inhibitor – vitamin D3 receptor (human) inhibition; P11473; VDR-SRC2-3 peptide fluorescence polarization, 2 h; Potency, µM, most hits filed as inhibitors; 400,000 tested, 0.93% active
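Measured by FP: displacement of SRC2-3 coactivator peptide from VDR by library compounds, following a two-hour ambient incubation.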
ALOX12 inh – inhibitors of human 12S-lipoxygenase ALOX12; Potency, µM (titrated, usually from 108 µM), hits mostly inhibitors; 580,000 tested, 1.1% active; purified 12hLO, xylenol orange hydroperoxide absorbance
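Purified human 12hLO at 150 nM in 25 mM Hepes, 0.01% Triton X-100, pH 7.0, preincubated 15 min at room temperature with compound. Reaction started with 40 uM arachidonic acid, 30 min at room temperature. Hydroperoxide measured by Fe-xylenol orange, 573/405 nm absorbance ratio.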
Hits are given with their value. Hits are enriched below; roughly 3% of the tested compounds scored in any of these assays. Calls follow the shape of the dose curve; as a rule, active = well fitted curve in the direction sought with a large enough effect; inconclusive = small, poorly fitted or top-dose-only effect, or another doubt; inactive = no such curve, though single readings can be large; an effect the other way counts as inactive or inconclusive.

N#Cc1ccccc1NC(=O)COC(=O)c1cccs1 was read as KAT2A inh inactive, PLK1 PBD block inactive, VDR inhibitor inactive and ALOX12 inh inactive.
For Cc1ccc(S(=O)(=O)N2[C@@H](c3ccc(C(C)(C)C)cc3)C(C(=O)O)=CC[C@H]2c2ccc(Cl)cc2)cc1 the results were KAT2A inh inconclusive, PLK1 PBD block 21µM, VDR inhibitor inconclusive and ALOX12 inh inactive.
COc1ccc(Cl)cc1N1C(=O)CN(Cc2cc(OC)c(OC)c(OC)c2)C1=S was read as KAT2A inh inactive, PLK1 PBD block 7.5µM, VDR inhibitor inconclusive and ALOX12 inh inconclusive.
Screening CCCCCCn1c(SCC(=O)OC)nc2c1c(=O)[nH]c(=O)n2C returned KAT2A inh inactive, PLK1 PBD block 5.3µM, VDR inhibitor 22µM and ALOX12 inh inconclusive.
For CC(C)(C)c1cc(C=O)cc(C(C)(C)C)c1O the results were ALOX12 inh inactive.
COc1ccc2c(c1O)C(=O)c1ccccc1C2=O was read as KAT2A inh inactive.
CC(C)(C)c1ccc(C(=O)Nc2ccc(C(O)[C@H]3COCC(=O)N3)cc2)cc1 (stereo not given in full) was read as ALOX12 inh inactive.
Screening COc1cc2c(C(=O)N3CCN(c4cccc(Cl)c4)CC3)cn(C)c(=O)c2cc1OC returned KAT2A inh inactive, PLK1 PBD block inactive, VDR inhibitor inactive and ALOX12 inh inactive.
CC(=O)C1=C(C)N(Cc2ccc(Cl)cc2)C(=S)NC1c1ccc(Cl)cc1 (stereo not given) was read as ALOX12 inh 45µM.
CCOc1cc(N2CCOCC2)c(OCC)cc1NC(=O)Cc1ccccc1 was read as KAT2A inh inactive, PLK1 PBD block inactive, VDR inhibitor inactive and ALOX12 inh inactive.
Screening Cc1ccccc1-n1cnnc1SCC(=O)Nc1ccccc1C(=O)NCCc1ccccc1 returned ALOX12 inh inactive.
COc1ccccc1/C=C1/C(=O)N(c2ccc([N+](=O)[O-])cc2)N=C1C was read as KAT2A inh inactive, PLK1 PBD block 1.89µM, VDR inhibitor inconclusive and ALOX12 inh inconclusive.
For COc1ccc(/C=C2\SC(=S)N(CCC(=O)Nc3ccc(C(=O)O)cc3)C2=O)cc1 the results were KAT2A inh inconclusive, PLK1 PBD block inactive, VDR inhibitor inactive and ALOX12 inh inactive.
Oc1cccc(-c2c3nc(c(-c4cccc(O)c4)c4ccc([nH]4)c(-c4cccc(O)c4)c4nc(c(-c5cccc(O)c5)c5ccc2[nH]5)CC4)C=C3)c1 was read as ALOX12 inh 3.6µM.
For Cc1cc(C)n(-c2nc3ccccc3nc2NCc2ccc(F)cc2)n1 the results were ALOX12 inh inactive.
C=CCNC(=S)N/N=C/c1ccc(-c2ccc(OC)cc2)o1 was read as KAT2A inh inactive, PLK1 PBD block inactive, VDR inhibitor inactive and ALOX12 inh 40µM.
`CCc1ccccc1NC1=NCC(=O)N1Cc1ccc2c(c1)OCO2` gave KAT2A inh inactive, PLK1 PBD block 30µM, VDR inhibitor inactive and ALOX12 inh inconclusive.
For COc1cc(CN2c3ccccc3C(=O)CS2(=O)=O)cc(OC)c1 the results were KAT2A inh inactive, PLK1 PBD block inactive, VDR inhibitor inactive and ALOX12 inh inactive.
C=CCn1c(SCC(=O)NC2CCS(=O)(=O)C2)nc2sc(CC)cc2c1=O (stereo not given) was read as KAT2A inh inactive, PLK1 PBD block inactive, VDR inhibitor inactive and ALOX12 inh inactive.
Cc1cccn2c(=O)c(/C=C(\C#N)C(=O)NC3CCS(=O)(=O)C3)c(Oc3ccc(F)cc3)nc12 (stereo not given) was read as KAT2A inh inactive, PLK1 PBD block inactive, VDR inhibitor 20µM and ALOX12 inh inconclusive.
Screening Cc1cc(C)cc(NC(=S)/C(=C(\[O-])c2ccc(Cl)cc2Cl)[n+]2ccccc2)c1 returned KAT2A inh inactive, PLK1 PBD block 29.9µM, VDR inhibitor inactive and ALOX12 inh inactive.
`COC(=O)c1cc(NC(=O)c2cccs2)ccc1N1CCOCC1` gave KAT2A inh inactive, PLK1 PBD block 26.7µM, VDR inhibitor inconclusive and ALOX12 inh inactive.
Cc1ccccc1CN(C)CC(=O)NC(=O)NCC(F)(F)F was read as ALOX12 inh inactive.
Screening Fc1ccccc1-c1nnc(SCc2cccc3ccccc23)n1C1CC1 returned ALOX12 inh inactive.
Screening FC(F)(F)c1cc(Cl)c2nc(-c3ccco3)c(Cc3ccccc3C(F)(F)F)n2c1 returned PLK1 PBD block inactive and ALOX12 inh 10µM.
Cc1[nH]c2ccc(-c3n[nH]c(=S)n3C)cc2c1C was read as KAT2A inh inactive, PLK1 PBD block inactive, VDR inhibitor inactive and ALOX12 inh inconclusive.
For CCCCCCCCS(=O)(=O)CCSC(=N)N the results were ALOX12 inh inactive.
`COc1ccc(C(=O)n2nnc3ccccc32)cc1Br` gave KAT2A inh inactive, PLK1 PBD block 1.5µM and VDR inhibitor inactive.
For CCC(=O)Nc1cccc(-c2nnc(SCC(=O)NCc3ccco3)n2C)c1 the results were KAT2A inh inactive, PLK1 PBD block inactive, VDR inhibitor inactive and ALOX12 inh inconclusive.
`Cc1ccc(OCC(=O)N2CCN(C(=O)CCC3CCCC3)CC2)cc1` gave KAT2A inh inactive, PLK1 PBD block inactive and VDR inhibitor inactive.
Cc1oc2c(cc(NS(=O)(=O)c3ccc(C(C)C)cc3)c3ccccc32)c1C(=O)O was read as KAT2A inh inactive, PLK1 PBD block 19µM, VDR inhibitor inactive and ALOX12 inh inconclusive.
For COc1cc(CN2CCNC(=O)C2CC(=O)NCCC2=CCCCC2)cc(OC)c1 (stereo not given) the results were KAT2A inh inactive, PLK1 PBD block inactive, VDR inhibitor inactive and ALOX12 inh inactive.
For CNC(=S)NNC(=O)c1ccc(C)s1 the results were ALOX12 inh inactive.
O=C(CCc1ncc(-c2ccc(F)cc2)o1)N1CCSCC1 was read as ALOX12 inh inactive.
Screening O=C(Nc1ccc(-c2nc3ccccc3o2)cc1)C1CC1 returned ALOX12 inh inactive.
Screening Cc1cc(-c2ccco2)n2c(nc3ccccc32)c1C#N returned KAT2A inh inconclusive, PLK1 PBD block 11µM, VDR inhibitor inactive and ALOX12 inh inactive.
Screening Cc1occc1C(=O)N/N=C/C=C\c1ccccc1[N+](=O)[O-] returned KAT2A inh inactive, PLK1 PBD block inconclusive, VDR inhibitor inactive and ALOX12 inh inactive.
Screening CN=c1sc2c(n1C)C(=O)c1ccccc1C2=O returned PLK1 PBD block inactive, VDR inhibitor inconclusive and ALOX12 inh inactive.
`Cc1cnc(CNc2ncncc2-c2ccccc2C(F)(F)F)cn1` gave KAT2A inh inactive, VDR inhibitor inactive and ALOX12 inh 22µM.
For CC1CN(CCOc2ccc(Cl)c(Cl)c2)CC(C)O1 (stereo not given) the results were KAT2A inh inactive, PLK1 PBD block inactive, VDR inhibitor inactive and ALOX12 inh 0.447µM.
For COC(=O)c1c(NC(=O)COC(=O)CNC(=O)c2ccco2)sc(C)c1C the results were KAT2A inh inactive, PLK1 PBD block inactive, VDR inhibitor inactive and ALOX12 inh inactive.
For O=C(O)c1cccc(-n2cccc2/C=N/O)c1 the results were KAT2A inh inactive, PLK1 PBD block inconclusive, VDR inhibitor inactive and ALOX12 inh inactive.
O=C(O)CSc1nnc(CNc2ccc(Cl)cc2)n1Cc1ccccc1 was read as KAT2A inh inactive, PLK1 PBD block 27µM, VDR inhibitor inconclusive and ALOX12 inh inactive.
For O=[N+]([O-])c1ccc(SCCc2ccccn2)cc1 the results were KAT2A inh inactive, PLK1 PBD block 17µM, VDR inhibitor inactive and ALOX12 inh inconclusive.
